{"source": "PubChem BioAssay (NCI)", "experiment": "NCI Yeast Anticancer Drug Screen. Data for the sgs1 strain (AID 173);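 note: 0% = growth of vehicle-only control cultures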", "details": "S. cerevisiae sgs1 mutant, hits give high values", "procedure": "Growth inhibition of yeast strains with defined genetic alterations is measured as a screen for potential anti-cancer activity. Selected strains with alterations in DNA damage repair or cell cycle control were exposed to compounds and growth inhibition was measured relative to vehicle treated controls. The strain used in this assay is sgs1", "note": "This is part of a sample that, as a whole, favours compounds with a hit. Of some 79,000 tested, about 15% had one in any assay. A number with no mark means an inactive call. The source made the active and inactive calls. Cut-off read from the data, not from the text of the source: active = growth inhibition above about 70%; inactive = the rest.", "data": [{"molecule": "COc1ccc(Br)c(C(=O)Sc2nnnn2-c2cccc(Cl)c2)c1", "values": [{"measurement": "growth inhibition", "setting": "at 1.2 µM", "result": 2, "unit": "%"}, {"measurement": "growth inhibition", "setting": "at 3.7 µM", "result": 2, "unit": "%"}, {"measurement": "growth inhibition", "setting": "at 11.0 µM", "result": 11, "unit": "%"}, {"measurement": "growth inhibition", "setting": "at 33.0 µM", "result": 49, "unit": "%"}, {"measurement": "growth inhibition", "setting": "at 100.0 µM", "result": "94% (active)"}]}, {"molecule": "[N-]=[N+]=NC1=C(c2ccccn2)C(=O)c2cccc3cccc1c23", "values": [{"measurement": "growth inhibition", "setting": "at 1.2 µM", "result": -2, "unit": "%"}, {"measurement": "growth inhibition", "setting": "at 3.7 µM", "result": 1, "unit": "%"}, {"measurement": "growth inhibition", "setting": "at 11.0 µM", "result": 6, "unit": "%"}, {"measurement": "growth inhibition", "setting": "at 33.0 µM", "result": 37, "unit": "%"}, {"measurement": "growth inhibition", "setting": "at 100.0 µM", "result": 67, "unit": "%"}]}, {"molecule": "CCCCCCCCC/C=C/C=C/C(=O)NCC(=O)NC1C(O)C(O)C(Nc2ncnc3nc[nH]c23)OC1C(O)CO", "note": "(stereo not given)", "values": [{"measurement": "growth inhibition", "setting": "at 1.2 µM", "result": -21, "unit": "%"}, {"measurement": "growth inhibition", "setting": "at 3.7 µM", "result": 8, "unit": "%"}, {"measurement": "growth inhibition", "setting": "at 11.0 µM", "result": 14, "unit": "%"}, {"measurement": "growth inhibition", "setting": "at 33.0 µM", "result": 65, "unit": "%"}, {"measurement": "growth inhibition", "setting": "at 100.0 µM", "result": 59, "unit": "%"}]}, {"molecule": "CCCCCCCCCCCCCCCCCCOCC(O)COP(=O)(O)OCC1OC(n2cc(F)c(=O)[nH]c2=O)CC1O", "note": "(stereo not given)", "values": [{"measurement": "growth inhibition", "setting": "at 1.2 µM", "result": 26, "unit": "%"}, {"measurement": "growth inhibition", "setting": "at 3.7 µM", "result": 19, "unit": "%"}, {"measurement": "growth inhibition", "setting": "at 11.0 µM", "result": "81% (active)"}, {"measurement": "growth inhibition", "setting": "at 33.0 µM", "result": "95% (active)"}, {"measurement": "growth inhibition", "setting": "at 100.0 µM", "result": "97% (active)"}]}, {"molecule": "CCOC(=O)c1cnc2c(C(F)(F)F)cccc2c1N=[N+]=[N-]", "values": [{"measurement": "growth inhibition", "setting": "at 1.2 µM", "result": 1, "unit": "%"}, {"measurement": "growth inhibition", "setting": "at 3.7 µM", "result": -2, "unit": "%"}, {"measurement": "growth inhibition", "setting": "at 11.0 µM", "result": -7, "unit": "%"}, {"measurement": "growth inhibition", "setting": "at 33.0 µM", "result": 67, "unit": "%"}, {"measurement": "growth inhibition", "setting": "at 100.0 µM", "result": "97% (active)"}]}, {"molecule": "O=[N+]([O-])c1ccc2nc3ccccc3cc2c1", "values": [{"measurement": "growth inhibition", "setting": "at 1.2 µM", "result": -2, "unit": "%"}, {"measurement": "growth inhibition", "setting": "at 3.7 µM", "result": 13, "unit": "%"}, {"measurement": "growth inhibition", "setting": "at 11.0 µM", "result": 36, "unit": "%"}, {"measurement": "growth inhibition", "setting": "at 33.0 µM", "result": "80% (active)"}, {"measurement": "growth inhibition", "setting": "at 100.0 µM", "result": "97% (active)"}]}, {"molecule": "CC(C)[N+]([O-])(CCCNc1c2ccccc2nc2cccc([N+](=O)[O-])c12)C(C)C", "values": [{"measurement": "growth inhibition", "setting": "at 1.2 µM", "result": 64, "unit": "%"}, {"measurement": "growth inhibition", "setting": "at 3.7 µM", "result": "84% (active)"}, {"measurement": "growth inhibition", "setting": "at 11.0 µM", "result": "93% (active)"}, {"measurement": "growth inhibition", "setting": "at 33.0 µM", "result": "96% (active)"}, {"measurement": "growth inhibition", "setting": "at 100.0 µM", "result": "97% (active)"}]}, {"molecule": "CC1(Cl)CC(O)C2(CC1Br)C1(C)OC1C1OC1(Br)C2(C)C", "note": "(stereo not given)", "values": [{"measurement": "growth inhibition", "setting": "at 1.2 µM", "result": -25, "unit": "%"}, {"measurement": "growth inhibition", "setting": "at 3.7 µM", "result": -33, "unit": "%"}, {"measurement": "growth inhibition", "setting": "at 11.0 µM", "result": -17, "unit": "%"}, {"measurement": "growth inhibition", "setting": "at 33.0 µM", "result": "78% (active)"}, {"measurement": "growth inhibition", "setting": "at 100.0 µM", "result": "98% (active)"}]}]}
